Laboratory results from PMC4336329 (PLoS ONE, 2015).
Out of some 310,000 compounds screened, about 14,000 (4.5%) showed an effect of 50% or more. The effect is printed as a negative number. Only a selection was taken, and strong results are over-represented in it overall.

Target: human ether-à-go-go-related gene (hERG) potassium channel (human, UniProt Q12809)
Experiment: primary screen, population patch clamp on CHO cells stably expressing hERG; higher = less effect of the substance
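Further: peak tail current of the secondary pulse compared with the same well before compound.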

Sequence of human ether-à-go-go-related gene (hERG) potassium channel (Q12809 whole entry, looked up): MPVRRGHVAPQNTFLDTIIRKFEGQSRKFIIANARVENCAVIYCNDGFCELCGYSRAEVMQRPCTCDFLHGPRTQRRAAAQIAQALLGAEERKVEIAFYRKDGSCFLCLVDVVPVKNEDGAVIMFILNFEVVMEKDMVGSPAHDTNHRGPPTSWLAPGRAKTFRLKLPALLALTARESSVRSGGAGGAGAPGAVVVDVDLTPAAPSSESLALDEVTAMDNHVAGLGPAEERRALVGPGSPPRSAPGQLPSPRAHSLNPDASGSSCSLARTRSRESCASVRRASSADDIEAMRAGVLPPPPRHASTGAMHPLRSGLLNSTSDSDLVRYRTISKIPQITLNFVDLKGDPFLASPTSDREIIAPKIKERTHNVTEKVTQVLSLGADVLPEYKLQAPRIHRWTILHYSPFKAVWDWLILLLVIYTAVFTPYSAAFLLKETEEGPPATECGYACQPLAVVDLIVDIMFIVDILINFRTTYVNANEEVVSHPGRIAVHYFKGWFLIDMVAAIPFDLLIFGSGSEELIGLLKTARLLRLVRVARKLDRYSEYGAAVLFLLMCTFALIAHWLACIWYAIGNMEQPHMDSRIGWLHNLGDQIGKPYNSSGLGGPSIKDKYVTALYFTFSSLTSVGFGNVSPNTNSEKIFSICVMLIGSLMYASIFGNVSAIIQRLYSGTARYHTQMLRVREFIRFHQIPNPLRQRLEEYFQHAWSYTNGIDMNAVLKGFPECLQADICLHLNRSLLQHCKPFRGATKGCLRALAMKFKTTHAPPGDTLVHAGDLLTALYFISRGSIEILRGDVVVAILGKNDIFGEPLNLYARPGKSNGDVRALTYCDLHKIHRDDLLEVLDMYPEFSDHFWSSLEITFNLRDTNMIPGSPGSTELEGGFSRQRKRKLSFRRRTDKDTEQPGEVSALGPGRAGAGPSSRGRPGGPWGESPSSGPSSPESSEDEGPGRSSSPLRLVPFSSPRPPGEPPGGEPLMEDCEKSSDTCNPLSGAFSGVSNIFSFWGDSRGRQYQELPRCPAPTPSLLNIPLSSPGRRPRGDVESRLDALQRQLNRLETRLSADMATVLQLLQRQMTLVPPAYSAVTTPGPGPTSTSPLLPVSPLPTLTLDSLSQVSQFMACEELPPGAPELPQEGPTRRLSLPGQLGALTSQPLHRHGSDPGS

Compound | hERG current change (%, negative = inhibition) at 10uM [%]
CC1CN(C(=O)N2CCCCC2)CCN1C(=O)N1CCCCC1 (stereo not drawn) | 16.9
CC(=O)c1ccc(N2C(=NC(=O)COc3ccccc3)SC3CS(=O)(=O)CC32)cc1 (stereo not drawn) | -3.89
C=CCN(CC=C)C(=O)C1CC(=O)N(c2ccc(Br)cc2)C1 (stereo not drawn) | -59.2
O=C(Nc1nc2ccccc2s1)c1ccc(N2CCCCC2)c([N+](=O)[O-])c1 | 6.67
CCOC(=O)c1cn2nc(N3CCCC3)ccc2n1 | 1.32
COc1ccc(C2Nc3ccccc3C(=O)N2Cc2ccccc2)cc1 (stereo not drawn) | 3.75
CC(C)(OC(=O)c1ccc(C#N)cc1)c1cc2ccccc2c(=O)o1 | -73.1
COc1ccc(/C=C/C(=O)NC(=S)N2CCN(c3ccccn3)CC2)cc1 | -6.85
CN1CCc2nc(SCC(=O)Nc3ccc(OC(F)(F)F)cc3)c(C#N)c(-c3cccs3)c2C1 | -12.8
Cc1ccc(-n2nnnc2-c2ccco2)cc1 | -2.37
O=C(c1ccc(Cl)cc1)c1ccc(OCC(O)CN2CCCCC2)cc1 (stereo not drawn) | -75.1
CC(OC(=O)C1CC(=O)N(Cc2ccco2)C1)C(=O)Nc1ccccc1[N+](=O)[O-] (stereo not drawn) | -19.1
Cn1c(=NC(=O)CS(=O)(=O)c2ccccc2)sc2cc([N+](=O)[O-])ccc21 | -36.5
CCOC(=O)C1(CC2CC2)CCN(Cc2ccc(C(=O)OC)cc2)CC1 | -57
CS(=O)(=O)N(CC(=O)N1CCN(c2cccc(Cl)c2)CC1)c1cccc(F)c1 | -33.8
CCOCCCNC(=O)c1cc(Nc2ccc(OC)cc2OC)nc2ccccc12 | -7.58
CCOc1ccc(S(=O)(=O)N2CCC(C(=O)OC(C)C(=O)N3CCOCC3)CC2)cc1 (stereo not drawn) | -25.2
CCc1nn(CCCC(=O)NCc2ccc(OC(C)C)cc2)c(=O)c2cc3occc3n12 | -54.4
CC(C)(C)c1ccc(C(=O)NCCC(=O)Nc2cc(Cl)ccc2N2CCOCC2)cc1 | -2.31

Compound | hERG current change (%, negative = inhibition) at 10uM [%]
O=C(O)c1cc(OCc2ccccc2)cc(OCc2ccccc2)c1 | 10.8
CCOc1cc(CNCc2ccccc2)ccc1OCc1ccc(Cl)cc1.Cl | -33.1
Cc1ccc(C)c(S(=O)(=O)N2CCCOC2CNC(=O)C(=O)NCCCN2CCOCC2)c1 (stereo not drawn) | 0.752
COCc1[nH]nc2c1C(c1cccc(OC)c1)C(C#N)=C(N)O2 (stereo not drawn) | -7.26
CCOc1cc2c(C#N)c(N3CCNCC3)nc(N)c2c(N)n1 | 5.41
CCOCCCNC(=O)c1ccc(CS(=O)(=O)c2cccc(C(F)(F)F)c2)o1 | 6.78
CCCCCNCC(=O)Nc1cc(C(F)(F)F)ccc1OCCOC | -34.2
COc1ccccc1OC(=O)c1ccc(SC)cc1OC | -24
CS(=O)(=O)N(C(=O)NC(=O)NC1CCS(=O)(=O)C1)C1CCCCC1 (stereo not drawn) | 4.13
CC1CN(CCOCCOc2ccccc2-c2ccccc2)CC(C)O1.O=C(O)C(=O)O (stereo not drawn) | -13.5
O=C(Nc1cccc(F)c1)C1CCN(C(=O)c2ccccc2Cl)CC1 | -8.66
COc1ccccc1CN1CCC(CNS(=O)(=O)c2cc(-c3onc(C)c3C)ccc2OC)CC1 | -76.7
CC1CCN(S(=O)(=O)c2ccc3c(c2)N(CC(=O)NCCCOC(C)C)C(=O)CO3)CC1 | 12.8
CCOc1ccc(NC(=O)c2ccc(N3CC4CC(C3)c3cccc(=O)n3C4)c(N)c2)cc1 (stereo not drawn) | -21.7
O=C(NN=C1CCCCCCCCCCC1)c1cccnc1 | 19.8
CN(C)S(=O)(=O)c1cccc(-c2csc(=Nc3ccccc3)n2CCCN2CCOCC2)c1 | -26.5
CC1=C/C(=C(/c2ccc(O)c(C)c2)c2ccccc2S(=O)(=O)[O-])C=CC1=O.[Na+] | 3.9
CCC(Sc1nc2ccsc2c(=O)n1-c1ccc(Cl)c(C)c1)C(=O)NCc1ccco1 (stereo not drawn) | -16.8
CC(C)(C)C(=O)COC(=O)c1cc(-c2ccncc2)nc2ccccc12 | -8.43

Compound | hERG current change (%, negative = inhibition) at 10uM [%]
N#Cc1ccccc1OCc1cccc(S(=O)(=O)N2CCOCC2)c1 | -38.9
CC(OC(=O)c1ccc(O)cc1)C(=O)Nc1nc(-c2ccccc2)cs1 (stereo not drawn) | -17.8
O=C(Cn1cnc2ccccc2c1=O)Nc1nnc(SCc2ccc(Cl)cc2)s1 | 10.9
O=C(NCCCn1ccnc1)/C(=C/c1ccc(Cl)cc1)NC(=O)c1ccccc1 | -74.7
CCOC(=O)c1ccc(N2CCN(C(=O)c3ccccc3)CC2)c(NC(=O)c2ccco2)c1 | -71.5
O=c1[nH]c(=S)c2ncn(-c3ccccc3)c2[nH]1 | 11.7
COc1cccc(C(=O)C2CCCN(Cc3cn(CC(N)=O)c4ccccc34)C2)c1 (stereo not drawn) | -53
C#CCOCCOCCOCCNc1nc(N2CCN(C(=O)[C@H](CCCCN)n3cc([C@@H](N)CC(C)C)nn3)CC2)nc(N2CCN(C(=O)[C@H](CCCCN)n3cc([C@@H](N)CC(C)C)nn3)CC2)n1.Cl | 4.98
Cc1ccc(C)c(N2CCN(C(=O)CCCn3ncn4c(cc5occc54)c3=O)CC2)c1 | -63.4
O=C(Nc1ccccc1)/C(=C/c1cccc(Br)c1)NC(=O)c1ccco1 | 5.35
C[C@]12CC[C@H]3[C@@H](CC[C@]4(O)C[C@@H](O)CC[C@]34C=O)[C@@]1(O)CC[C@@H]2C1=CC(=O)OC1 | 14
O=P(O)(OCc1ccccc1)OCc1ccccc1 | 12.1
CC1CCN(c2nnc(-c3cccs3)c3ccccc23)CC1 | -41.6
O=C(CCc1ccccc1)Nc1cccc(NC(=O)CCc2ccccc2)c1 | -13.4
COc1cc(COCC(O)CN2CCN(Cc3ccccc3)CC2)cc(OC)c1OC.Cl (stereo not drawn) | -39.1
CC1CC(C)CN(CCCNC(=O)C2CCCN(S(=O)(=O)N3CC(C)CC(C)C3)C2)C1 (stereo not drawn) | -61
Cc1cccc(Nc2nc3c(S(=O)(=O)c4ccccc4)nnn3c3ccccc23)c1C | 12.6
CCNC(=S)N1CCN(CC(=O)Nc2ccc(OC)cc2)CC1 | -34.3
Cc1c(C)[n+](=O)c(-c2ccc(Br)cc2)c(C)n1[O-] | 13.1
